Activity calls are given as the source filed them. Rule for the calls: active = hit-call score of the fitted dose curve at least 0.9, where 1 is the maximum; inactive = score below 0.9.
Key:
Conditions in all cases: mRNA level, 48 h; actives raise or lower the signal
[1] = read-out: ABC Transporter (ABCB11), ABCB11 (gene 8647); test: LTEA_HepaRG_ABCB11: Life Technologies and Expression Analysis (LTEA) Assay for ABC Transporter (ABCB11) using HepaRG (AID 2283463)
Procedure, shortened: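 Using HepaRG cultures held in 0.5% DMSO, chemicals were tested at half-log dilutions from 100 uM for 48 h. Induction or suppression of ABCB11 mRNA, normalized to ACTB, GAPDH and POLR2A, was fitted bidirectionally against vehicle.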

[2] = read-out: ABC Transporter (ABCC2), ABCC2 (gene 1244); test: LTEA_HepaRG_ABCC2: Life Technologies and Expression Analysis (LTEA) Assay for ABC Transporter (ABCC2) using HepaRG (AID 2283464)
Procedure, shortened: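 Endpoint is ABCC2 transcript level from qRT-PCR, normalized to three housekeeping genes and fitted bidirectionally relative to DMSO. Human HepaRG cells received test chemical for 48 h at up to 100 uM (8 points, half-log steps, 0.5% DMSO), duplicate wells.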

[3] = read-out: Broad substrate specificity ATP-binding cassette transporter ABCG2 (Homo sapiens) (UniProt Q9UNQ0); test: LTEA_HepaRG_ABCG2: Life Technologies and Expression Analysis (LTEA) Assay for ABC Transporter (ABCG2) using HepaRG (AID 2283465)
Procedure, shortened: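 Gene expression of ABCG2 in HepaRG liver cells is quantified by qRT-PCR following 48 h exposure across an eight-point series topping at 100 uM. Values come from bidirectional fitting relative to DMSO vehicle.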

[4] = read-out: ATP-citrate lyase (ACLY), ACLY (gene 47); test: LTEA_HepaRG_ACLY: Life Technologies and Expression Analysis (LTEA) Assay for ATP-citrate lyase (ACLY) using HepaRG (AID 2283466)
Procedure, shortened: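 ACLY expression changes in human HepaRG liver cells are quantified by qRT-PCR after 48 h exposure to test chemicals (maximum 100 uM, half-log steps). Values are fitted in both directions relative to 0.5% DMSO vehicle.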

[5] = read-out: Peroxisomal acyl-coenzyme A oxidase 1 (ACOX1) gene, ACOX1 (gene 51); test: LTEA_HepaRG_ACOX1: Life Technologies and Expression Analysis (LTEA) Assay for Peroxisomal acyl-coenzyme A oxidase 1 (ACOX1) gene using HepaRG (AID 2283467)
Procedure, shortened: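 Human HepaRG hepatic cultures, 48 h treatment with test chemicals up to 100 uM. ACOX1 expression read by qRT-PCR relative to 0.5% DMSO vehicle.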

[6] = read-out: Alkaline Phosphatase, Placental (ALPP) gene, ALPP (gene 250); test: LTEA_HepaRG_ALPP: Life Technologies and Expression Analysis (LTEA) Assay for Alkaline Phosphatase, Placental (ALPP) gene using HepaRG (AID 2283468);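 for AC50: differentiated human HepaRG liver cells in serum-free induction medium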
Procedure, shortened: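 ALPP transcript level, measured by qRT-PCR and normalized to three housekeeping genes (ACTB, GAPDH, POLR2A), after 48 h dosing of differentiated HepaRG in serum-free induction medium. Top concentration 100 uM with half-log dilutions (8 points, 0.5% DMSO, duplicates); bidirectional fitting relative to DMSO.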

[7] = read-out: Bcl-2 (BAD) gene, BAD (gene 572); test: LTEA_HepaRG_BAD: Life Technologies and Expression Analysis (LTEA) Assay for Bcl-2 (BAD) gene using HepaRG (AID 2283469)
Procedure, shortened: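 Activity values reflect up- or down-regulation of BAD mRNA in human HepaRG hepatic cells treated 48 h in serum-free medium, with eight-point half-log dosing capped at 100 uM and 0.5% DMSO vehicle.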

[8] = read-out: Bcl-2 (BAX) gene, BAX (gene 581); test: LTEA_HepaRG_BAX: Life Technologies and Expression Analysis (LTEA) Assay for Bcl-2 (BAX) gene using HepaRG (AID 2283470)
Procedure, shortened: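 Gene expression measured by Fluidigm qRT-PCR with three housekeeping genes for normalisation. HepaRG cells, plated 48 h beforehand, treated 48 h at up to 100 uM (8-point, half-log) in 0.5% DMSO. Bidirectional fitting versus DMSO.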

[9] = read-out: adenosine kinase (ADK) gene, ADK (gene 132); test: LTEA_HepaRG_ADK: Life Technologies and Expression Analysis (LTEA) Assay for adenosine kinase (ADK) gene using HepaRG (AID 2283471)
Procedure, shortened: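 Read-out is ADK transcript level measured by qRT-PCR and normalised to three housekeeping genes. Cells are human HepaRG, dosed for 48 h at up to 100 uM in 0.5% DMSO. Gain or loss of signal is fitted against DMSO controls.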

[10] = read-out: Alpha-fetoprotein (AFP) gene, AFP (gene 174); test: LTEA_HepaRG_AFP: Life Technologies and Expression Analysis (LTEA) Assay for Alpha-fetoprotein (AFP) gene using HepaRG (AID 2283472)
Procedure, shortened: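 AFP transcript measured by TaqMan qRT-PCR with three housekeeping genes for normalization, after 48 h chemical treatment of HepaRG cells (top 100 uM, half-log steps, 0.5% DMSO). Gain or loss fitted against vehicle.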

Measured: AC50

Sequence of Broad substrate specificity ATP-binding cassette transporter ABCG2 (Homo sapiens) (Q9UNQ0 whole entry, looked up): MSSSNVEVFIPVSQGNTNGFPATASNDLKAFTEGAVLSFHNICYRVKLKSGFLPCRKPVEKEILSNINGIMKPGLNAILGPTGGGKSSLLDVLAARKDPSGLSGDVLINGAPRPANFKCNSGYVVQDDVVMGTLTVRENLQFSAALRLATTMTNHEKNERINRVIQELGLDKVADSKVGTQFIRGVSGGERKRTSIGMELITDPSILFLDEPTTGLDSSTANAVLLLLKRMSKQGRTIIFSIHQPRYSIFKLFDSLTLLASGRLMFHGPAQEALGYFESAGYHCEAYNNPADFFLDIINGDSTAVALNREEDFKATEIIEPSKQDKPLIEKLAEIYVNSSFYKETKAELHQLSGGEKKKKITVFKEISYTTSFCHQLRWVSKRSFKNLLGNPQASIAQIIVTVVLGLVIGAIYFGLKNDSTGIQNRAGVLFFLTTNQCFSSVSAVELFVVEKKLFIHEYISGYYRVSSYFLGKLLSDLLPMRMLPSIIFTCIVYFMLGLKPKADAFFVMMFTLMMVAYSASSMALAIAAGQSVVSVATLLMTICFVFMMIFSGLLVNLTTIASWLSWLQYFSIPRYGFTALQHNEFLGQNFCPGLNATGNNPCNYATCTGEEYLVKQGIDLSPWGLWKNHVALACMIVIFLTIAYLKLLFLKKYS

C=CN1CCCC1=O
inactive: all assays above

O=S(=O)(O)c1ccc(N=Nc2c(O)ccc3cc(S(=O)(=O)O)ccc23)cc1
not listed: [1]
inactive: all other assays above

CCCCCCCC1CCC(=O)O1 (centres undefined)
not listed: [1]
inactive: all other assays above

NC(=O)N(O)[C@@H]1COc2cc(OCc3ccccc3)ccc21
not listed: [1]
inactive: all other assays above

C[C@]12C=CC(=O)C=C1CC[C@H]1[C@@H]3C[C@@H](O)[C@](O)(C(=O)CO)[C@@]3(C)C[C@H](O)[C@@]12F
not listed: [1] | [9]
inactive: all other assays above

OC(Cn1cncn1)(Cn1cncn1)c1ccc(F)cc1F
not listed: [1]
inactive: all other assays above

CC(C)CC(C)O (centres undefined)
not listed: [1]
inactive: all other assays above

O=C(O)c1cccc(C[C@@H]2COc3ccc(OCc4nc5cc(F)ccc5s4)cc3[C@@H]2O)c1
active: [6] 80 µM | [10] 68.7 µM
not listed: [1]
inactive: all other assays above

CCc1ccc(O)c(C(C)(C)C)c1
not listed: [1]
inactive: all other assays above

Cn1cc[nH]c1=S
not listed: [1]
inactive: all other assays above

CCN(CC)C(=S)SSC(=S)N(CC)CC
not listed: [1]
inactive: all other assays above

CCCCCCOC(=O)CC(CC(=O)OCCCCCC)(OC(=O)CCC)C(=O)OCCCCCC
not listed: [1]
inactive: all other assays above

CCCCCOC(C)=O
not listed: [1]
inactive: all other assays above

CC1(C)C(=O)N(Cl)C(=O)N1Cl
not listed: [1]
inactive: all other assays above

CCCc1ccccc1
not listed: [1]
inactive: all other assays above

NC(=O)N1c2ccccc2C=Cc2ccccc21
active: [2] 37.8 µM
not listed: [1]
inactive: all other assays above

COCc1nnc(-c2ccc[n+]([O-])c2)n1-c1c(Cl)c(Cl)cc2[nH]c(=O)c(=O)[nH]c12
not listed: [1]
inactive: all other assays above

O=c1[nH]cnc2c1ncn2[C@H]1CC[C@@H](CO)O1
not listed: [1]
inactive: all other assays above

CCCCC(CC)C(=O)OCCOCCOCCOC(=O)C(CC)CCCC (centres undefined)
not listed: [1]
inactive: all other assays above

Cc1nccn1-c1ccc(Sc2cccc(C3(C(N)=O)CCOCC3)c2)cc1
inactive: [4] | [7] | [8]
active: [2] 19.9 µM | [3] 31.2 µM | [5] 12.2 µM | [6] 5.09 µM | [9] 13.1 µM | [10] 13.4 µM

OCC(CO)(CO)CO
not listed: [1]
inactive: all other assays above

CCCCN1C(=O)[C@@H]([C@H](O)C2CCCCC2)NC(=O)C12CCN(Cc1ccc(Oc3ccc(C(=O)O)cc3)cc1)CC2
active: [2] 2.88 µM | [3] 1.54 µM | [4] 0.672 µM | [5] 2.79 µM | [6] 7.87 µM | [7] 3.81 µM | [9] 1.01 µM | [10] 3 µM
inactive: [8]

CC(C)CCCCCCOC(=O)C1CCCCC1C(=O)OCCCCCCC(C)C (centres undefined)
active: [6] 0.00316 µM | [9] 0.00316 µM
not listed: [1]
inactive: all other assays above

O=C1CN(N=Cc2ccc([N+](=O)[O-])o2)C(=O)N1
active: [3] 50 µM | [6] 75 µM
not listed: [1]
inactive: all other assays above

NNC(=O)c1ccncc1
not listed: [1]
inactive: all other assays above

O=C(O)c1cccc(C(=O)O)c1
not listed: [1]
inactive: all other assays above

c1ccc2c(c1)-c1cccc3c1c-2cc1ccccc13
inactive: [3] | [6] | [7] | [8]
active: [2] 13.8 µM | [4] 3.88 µM | [5] 15.9 µM | [9] 12.3 µM | [10] 17.2 µM

OC[C@H]1O[C@@H]2O[C@H]3[C@H](O)[C@@H](O)[C@@H](O[C@H]4[C@H](O)[C@@H](O)[C@@H](O[C@H]5[C@H](O)[C@@H](O)[C@@H](O[C@H]6[C@H](O)[C@@H](O)[C@@H](O[C@H]7[C@H](O)[C@@H](O)[C@@H](O[C@H]1[C@H](O)[C@H]2O)O[C@@H]7CO)O[C@@H]6CO)O[C@@H]5CO)O[C@@H]4CO)O[C@@H]3CO
not listed: [1]
inactive: all other assays above

OC[C@H]1O[C@@](CO)(O[C@H]2O[C@H](CO)[C@@H](O)[C@H](O)[C@H]2O)[C@@H](O)[C@@H]1O
not listed: [1]
inactive: all other assays above

Cc1ncc([C@@H](CCCCCCc2ccc3c(n2)NCCC3)CC(=O)O)cn1
not listed: [1]
inactive: all other assays above

NC(N)=O
not listed: [1]
inactive: all other assays above

CCOC(N)=O
not listed: [1]
inactive: all other assays above

O=C(O)c1ccc2c(c1)nc(C(=O)NC1CCN(C3CC3)CC1)n2Cc1cc(-c2ccc(Cl)s2)on1
not listed: [1]
inactive: all other assays above

CCCCCCCCN(C)C
not listed: [1]
inactive: all other assays above

CCCCOC(=O)c1ccccc1
not listed: [1]
inactive: all other assays above

O=C(O)[C@H](O)[C@@H](O)C(=O)O
not listed: [1]
inactive: all other assays above
